Experimental data: PubChem BioAssay (NCI)
Compounds without any hit were thinned out: in the full panel of roughly 83,000, 20% have a hit.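 Treatment: one concentration, 48 hours, 96-well format. Scoring: percent growth, with anything below 10 considered active.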 Active and inactive are the calls of the source.

Assays:
Test in all cases: NCI-60 one-dose screen, 48 h (100 = growth as untreated, 0 = no growth, -100 = all killed)
Conditions in all cases: 10 µM unless noted
SR leukemia = tested on: SR leukemia
RPMI-8226 leukemia = tested on: RPMI-8226 leukemia
OVCAR-8 ovarian = tested on: OVCAR-8 ovarian
OVCAR-5 ovarian = tested on: OVCAR-5 ovarian
OVCAR-4 ovarian = tested on: OVCAR-4 ovarian
SK-OV-3 ovarian = tested on: SK-OV-3 ovarian
IGROV1 ovarian = tested on: IGROV1 ovarian
OVCAR-3 ovarian = tested on: OVCAR-3 ovarian
HS 578T breast = tested on: HS 578T breast
NCI/ADR-RES ovarian = tested on: NCI/ADR-RES ovarian
T-47D breast = tested on: T-47D breast
BT-549 breast = tested on: BT-549 breast
MDA-MB-435 melanoma = tested on: MDA-MB-435 melanoma
SW-620 colon = tested on: SW-620 colon
MCF7 breast = tested on: MCF7 breast
HCT-116 colon = tested on: HCT-116 colon
KM12 colon = tested on: KM12 colon
HCC-2998 colon = tested on: HCC-2998 colon

Measured: growth

O=C(O)/C=C/c1cn(-c2ccccc2)nc1-c1ccc(F)cc1
inactive: SR leukemia 104% | RPMI-8226 leukemia 97.4% | OVCAR-8 ovarian 87.4% | OVCAR-5 ovarian 88.8% | OVCAR-4 ovarian 99.1% | SK-OV-3 ovarian 87.8% | IGROV1 ovarian 91.6% | OVCAR-3 ovarian 96% | HS 578T breast 83.4% | NCI/ADR-RES ovarian 90.4% | T-47D breast 93.9% | BT-549 breast 90.7% | MDA-MB-435 melanoma 105% | SW-620 colon 89.8% | MCF7 breast 84% | HCT-116 colon 82.5% | KM12 colon 90.4%

COc1cc(C)cc(-c2c(-c3cc(N4CC(O)C4)nc(-c4cccnc4)n3)cnn2C)c1
inactive: SR leukemia 88.3% | RPMI-8226 leukemia 77.7% | OVCAR-8 ovarian 92.7% | OVCAR-5 ovarian 99.9% | OVCAR-4 ovarian 88.7% | SK-OV-3 ovarian 118% | IGROV1 ovarian 120% | OVCAR-3 ovarian 101% | HS 578T breast 80.5% | NCI/ADR-RES ovarian 83.1% | T-47D breast 62.6% | BT-549 breast 89.7% | MDA-MB-435 melanoma 92% | SW-620 colon 101% | MCF7 breast 87.6% | HCT-116 colon 96.1% | KM12 colon 84.7%

Cc1ccc(C2(C)NC(=O)N(CC(=O)Nc3cccc(C)c3)C2=O)cc1 (stereo not drawn)
inactive: RPMI-8226 leukemia 67.8% | OVCAR-8 ovarian 105% | OVCAR-5 ovarian 97.1% | OVCAR-4 ovarian 99.3% | SK-OV-3 ovarian 97.6% | IGROV1 ovarian 105% | OVCAR-3 ovarian 111% | HS 578T breast 102% | NCI/ADR-RES ovarian 94.8% | T-47D breast 94.4% | BT-549 breast 90.9% | MDA-MB-435 melanoma 108% | SW-620 colon 106% | MCF7 breast 91.2% | HCT-116 colon 96.1% | HCC-2998 colon 102% | KM12 colon 96.6%
active: SR leukemia -22.7%

O=C(CN1C(=O)c2ccccc2S1(=O)=O)Nc1nc(-c2cc3ccccc3oc2=O)cs1
inactive: SR leukemia 109% | RPMI-8226 leukemia 108% | OVCAR-8 ovarian 101% | OVCAR-5 ovarian 106% | OVCAR-4 ovarian 110% | SK-OV-3 ovarian 106% | IGROV1 ovarian 99.1% | OVCAR-3 ovarian 113% | HS 578T breast 96.6% | NCI/ADR-RES ovarian 103% | T-47D breast 98.7% | BT-549 breast 105% | MDA-MB-435 melanoma 104% | SW-620 colon 103% | MCF7 breast 96.6% | HCT-116 colon 104% | KM12 colon 101%

O=C1N/C(=N/N=C(c2ccccc2)c2ccccc2)S/C1=C\c1ccc(Br)cc1
inactive: SR leukemia 83.3% | RPMI-8226 leukemia 95.6% | OVCAR-8 ovarian 95.6% | OVCAR-5 ovarian 102% | OVCAR-4 ovarian 96.8% | SK-OV-3 ovarian 97.2% | IGROV1 ovarian 91.9% | OVCAR-3 ovarian 102% | HS 578T breast 95% | NCI/ADR-RES ovarian 103% | T-47D breast 84.7% | BT-549 breast 97% | MDA-MB-435 melanoma 103% | SW-620 colon 90.7% | MCF7 breast 99.6% | HCT-116 colon 81.8% | HCC-2998 colon 99.5% | KM12 colon 92.9%

O=C1c2c(c3c4cccnc4[nH]c3c3ccc4ccccc4c23)C(=O)N1O
inactive: SR leukemia 17.8% | RPMI-8226 leukemia 16% | OVCAR-8 ovarian 46% | OVCAR-5 ovarian 110% | OVCAR-4 ovarian 53.8% | SK-OV-3 ovarian 75.5% | IGROV1 ovarian 38% | OVCAR-3 ovarian 14.4% | HS 578T breast 70.9% | NCI/ADR-RES ovarian 94.3% | T-47D breast 40.7% | BT-549 breast 45% | MDA-MB-435 melanoma 47.9% | SW-620 colon 21.2% | MCF7 breast 20.8% | HCT-116 colon 26.5% | HCC-2998 colon 77.2% | KM12 colon 50.2%

CCN1CCN(C(=O)[C@]23CC[C@@H](C)[C@H](C)[C@@H]2C2=CC[C@@H]4[C@@]5(C)C/C(=C/c6ccncc6)C(=O)C(C)(C)[C@@H]5CC[C@@]4(C)[C@]2(C)CC3)CC1
active: SR leukemia -12.8% | RPMI-8226 leukemia -29.5% | HS 578T breast 7.21% | MDA-MB-435 melanoma -51.1% | SW-620 colon -22.6% | MCF7 breast 4.97% | HCT-116 colon -51.9% | KM12 colon 5.49%
inactive: OVCAR-8 ovarian 37.4% | OVCAR-5 ovarian 34.2% | OVCAR-4 ovarian 29.8% | SK-OV-3 ovarian 70.2% | IGROV1 ovarian 29.8% | OVCAR-3 ovarian 11.2% | NCI/ADR-RES ovarian 27.4% | T-47D breast 27.1% | BT-549 breast 52.2%

COc1cc(-c2c(-c3ccccc3)c[nH]c2C(=O)NCCCO)c(OC)c2c1OCO2
inactive: SR leukemia 93.9% | RPMI-8226 leukemia 99.7% | OVCAR-8 ovarian 100% | OVCAR-5 ovarian 99.5% | OVCAR-4 ovarian 107% | SK-OV-3 ovarian 96.4% | IGROV1 ovarian 107% | OVCAR-3 ovarian 111% | HS 578T breast 92.9% | NCI/ADR-RES ovarian 106% | T-47D breast 90.9% | BT-549 breast 106% | MDA-MB-435 melanoma 104% | SW-620 colon 102% | MCF7 breast 110% | HCT-116 colon 106% | HCC-2998 colon 110% | KM12 colon 125%

O=C(/C=C/c1ccc(Cl)cc1)c1ccc(-n2cc(CN3CCN(c4cc5c(cc4F)c(=O)c(C(=O)O)cn5C4CC4)CC3)nn2)cc1
inactive: SR leukemia 13.1% | RPMI-8226 leukemia 11.5% | OVCAR-8 ovarian 83.6% | OVCAR-5 ovarian 100% | OVCAR-4 ovarian 94.4% | SK-OV-3 ovarian 84.6% | IGROV1 ovarian 59% | OVCAR-3 ovarian 90.5% | HS 578T breast 65.3% | NCI/ADR-RES ovarian 94.8% | T-47D breast 93.4% | BT-549 breast 90% | MDA-MB-435 melanoma 82.2% | SW-620 colon 81.7% | MCF7 breast 51.2% | KM12 colon 86.4%
active: HCT-116 colon 2.68%

Nc1ccc(Cl)c2c(=O)c3ccccc3[nH]c12
inactive: SR leukemia 100% | RPMI-8226 leukemia 71% | OVCAR-8 ovarian 92.2% | OVCAR-5 ovarian 93.2% | OVCAR-4 ovarian 53.8% | SK-OV-3 ovarian 89.2% | IGROV1 ovarian 94.7% | OVCAR-3 ovarian 75.2% | HS 578T breast 98% | NCI/ADR-RES ovarian 97% | T-47D breast 82.6% | BT-549 breast 75.4% | SW-620 colon 86% | MCF7 breast 65% | HCT-116 colon 84.9% | HCC-2998 colon 88.6% | KM12 colon 89.7%

COC(=O)[C@H]1Cc2c([nH]c3ccccc23)[C@H](c2ccc3c(c2)OCO3)N1
inactive: SR leukemia 103% | RPMI-8226 leukemia 97.5% | OVCAR-8 ovarian 103% | OVCAR-5 ovarian 100% | OVCAR-4 ovarian 94% | SK-OV-3 ovarian 102% | IGROV1 ovarian 90.6% | OVCAR-3 ovarian 99.7% | HS 578T breast 102% | NCI/ADR-RES ovarian 99.8% | T-47D breast 91.8% | BT-549 breast 99.5% | SW-620 colon 102% | MCF7 breast 93.3% | HCT-116 colon 97.6% | HCC-2998 colon 97.6% | KM12 colon 99.3%

Cc1c2cnccc2c(C)c2c1c1cc(C(=O)O)ccc1n2C
active: RPMI-8226 leukemia -1.59% | OVCAR-8 ovarian 5.83% | OVCAR-5 ovarian 9.91% | OVCAR-4 ovarian -4.45% | SK-OV-3 ovarian -4.58% | IGROV1 ovarian 0.419% | OVCAR-3 ovarian 0.0817% | HS 578T breast 8.93% | NCI/ADR-RES ovarian 3.03% | T-47D breast -10.2% | BT-549 breast -1.22% | SW-620 colon 7.21% | MCF7 breast 1.28% | HCT-116 colon 2.6% | HCC-2998 colon 4.89% | KM12 colon 5.47%
inactive: SR leukemia 18.6%

CCCCC#Cc1c(I)n(C2OC(CO[Si](C)(C)C(C)(C)C)C3OC(C)(C)OC32)c(=O)[nH]c1=O (stereo not drawn)
inactive: OVCAR-8 ovarian 85.7% | OVCAR-5 ovarian 82.5% | OVCAR-4 ovarian 70.3% | SK-OV-3 ovarian 98.8% | IGROV1 ovarian 83.8% | OVCAR-3 ovarian 42.7% | HS 578T breast 100% | NCI/ADR-RES ovarian 84.5% | T-47D breast 12.3% | MDA-MB-435 melanoma 82.9% | SW-620 colon 47.6% | MCF7 breast 62.4% | HCT-116 colon 50.2% | KM12 colon 109%
active: SR leukemia -5.46% | RPMI-8226 leukemia -46.9% | HCC-2998 colon -19.8%

O=C(N/N=C/c1ccccc1Cl)c1ccccc1Nc1ccnc(C(F)(F)F)c1
active: SR leukemia -3.24% | RPMI-8226 leukemia -34.9% | OVCAR-8 ovarian 7.58% | OVCAR-5 ovarian 6.58% | OVCAR-4 ovarian -1.98% | SK-OV-3 ovarian -8.48% | IGROV1 ovarian 9.79% | OVCAR-3 ovarian 3.44% | NCI/ADR-RES ovarian 4.04% | T-47D breast -14.3% | MCF7 breast 9.9%
inactive: HS 578T breast 19.3% | BT-549 breast 15.7% | MDA-MB-435 melanoma 14.6% | SW-620 colon 16.6% | HCT-116 colon 13.3% | KM12 colon 10.4%

Nc1ncc(-c2ccc3ncnc(N4CCc5cc(F)c(Cl)cc54)c3c2)cc1C(F)(F)F
active: SR leukemia -8.86% | IGROV1 ovarian -42.6% | HS 578T breast -4.39% | MDA-MB-435 melanoma 0.606% | MCF7 breast 8.11%
inactive: RPMI-8226 leukemia 16.4% | OVCAR-8 ovarian 33.1% | OVCAR-5 ovarian 20.8% | OVCAR-4 ovarian 33.4% | SK-OV-3 ovarian 31.9% | OVCAR-3 ovarian 31.7% | NCI/ADR-RES ovarian 19.5% | T-47D breast 20.4% | SW-620 colon 38.2% | HCT-116 colon 21.3% | HCC-2998 colon 36.2% | KM12 colon 40.2%

COc1cc(-c2ccc(-c3ccc(C(=N)N)s3)s2)cc(OC)c1OC
inactive: OVCAR-8 ovarian 13.9% | OVCAR-5 ovarian 64.6% | OVCAR-4 ovarian 45.1% | SK-OV-3 ovarian 85% | IGROV1 ovarian 71.7% | HS 578T breast 44.1% | NCI/ADR-RES ovarian 77.9% | T-47D breast 39.3% | BT-549 breast 61.7% | HCC-2998 colon 49.7% | KM12 colon 27.7%
active: SR leukemia -20.7% | RPMI-8226 leukemia -34.7% | OVCAR-3 ovarian 3.44% | SW-620 colon -15.5% | MCF7 breast -6.02% | HCT-116 colon -21.5%

COc1cccc2cc(N(C)c3ncnc4ccccc34)ccc12
inactive: OVCAR-5 ovarian 54.3% | OVCAR-4 ovarian 34.7% | SK-OV-3 ovarian 33.9% | IGROV1 ovarian 14.4% | HS 578T breast 40.9% | T-47D breast 59.1% | BT-549 breast 32.3% | SW-620 colon 20.5% | HCC-2998 colon 21.2%
active: SR leukemia 9.25% | RPMI-8226 leukemia -18.3% | OVCAR-8 ovarian 6.23% | OVCAR-3 ovarian 6.13% | NCI/ADR-RES ovarian 8.39% | MCF7 breast 6.28% | HCT-116 colon 8.07% | KM12 colon 5.11%
